# Experimental data from PubChem BioAssay (NCI).
# Compounds without any hit were thinned out: in the full panel of roughly 83,000, 20% have a hit.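 Treatment: one concentration, 48 hours, 96-well format. Scoring: percent growth, with anything below 10 considered active.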 A number with no mark means an inactive call. Active and inactive are the calls of the source.
# What was measured:
# Assay in all cases: NCI-60 one-dose screen, 48 h (100 = growth as untreated, 0 = no growth, -100 = all killed)
# Conditions in all cases: 10 µM unless noted
# HCT-15 colon = system: HCT-15 colon
# HT29 colon = system: HT29 colon
# SNB-75 CNS = system: SNB-75 CNS
# SNB-19 CNS = system: SNB-19 CNS
# U251 CNS = system: U251 CNS
# PC-3 prostate = system: PC-3 prostate
# SK-MEL-5 melanoma = system: SK-MEL-5 melanoma
# UACC-62 melanoma = system: UACC-62 melanoma
# LOX IMVI melanoma = system: LOX IMVI melanoma
# SK-MEL-28 melanoma = system: SK-MEL-28 melanoma
SMILES,growth (HCT-15 colon),growth (HT29 colon),growth (SNB-75 CNS),growth (SNB-19 CNS),growth (U251 CNS),growth (PC-3 prostate),growth (SK-MEL-5 melanoma),growth (UACC-62 melanoma),growth (LOX IMVI melanoma),growth (SK-MEL-28 melanoma)
CC1CCCC(C[N+](C)(C)C)C1=O (stereo not given),108%,105%,95.2%,96.6%,105%,93.6%,99.5%,90%,50.2%,108%
CC(=O)Nc1nc2c(s1)CC[C@@]1(C)C2=CC[C@H]2[C@@H]3CC[C@H](O)[C@@]3(C)CC[C@@H]21,29.5%,20.8%,54.5%,62.1%,48.5%,67.8%,53.7%,34.9%,53.6%,56.4%
C[C@]12CCc3nc(Nc4ccccc4F)sc3C1=CC[C@@H]1[C@@H]2CC[C@]2(C)C(=O)CC[C@@H]12,29.3%,19.1%,87.3%,85.1%,54.3%,54.9%,81.9%,85.8%,14.5%,77%
C/C(=C\c1ccn(-c2ccc(N)c(F)c2)n1)[C@@H]1C[C@@H]2O[C@]2(C)CCC[C@H](C)[C@H](O)[C@@H](C)C(=O)C(C)(C)[C@@H](O)CC(=O)O1,11.4%,14.9%,-16.9% (active),38.4%,24%,14.7%,14.7%,21.7%,32.4%,58.3%
CC(=O)O[C@H]1CC[C@@]2(C)C(=CC[C@H]3[C@@H]4C[C@@H](N5CC5)[C@H](C(C)=O)[C@@]4(C)CC[C@@H]32)C1,91.6%,85.9%,79.2%,100%,91.5%,77.9%,85.2%,92.8%,87.6%,102%
Clc1ccc(CO/N=C(\Cn2ccnc2)c2ccc(Cl)cc2Cl)c(Cl)c1,6.36% (active),-19.4% (active),30.4%,17.7%,-21.2% (active),4.16% (active),-93.5% (active),1.19% (active),-47.4% (active),28%
O=[As](O)(O)c1ccccc1[As](=O)(O)O,91.1%,109%,116%,109%,93.6%,93.3%,107%,98.5%,87.6%,117%
Nc1ncnc2n[nH]nc12,63.4%,79.7%,90.6%,93.5%,70.1%,64.5%,72.5%,46.7%,43.9%,87.6%
CC1(C)N=C(N)N=C(N)N1c1ccc(OCCCNC(=O)Nc2ccc(S(=O)(=O)F)cc2)c(Cl)c1,41.5%,8% (active),57.6%,28.6%,24.5%,12.7%,29%,23.7%,16.2%,54.2%
Cc1cccc(N2CCN(C(C)C#N)CC2)c1 (stereo not given),106%,105%,106%,115%,103%,102%,105%,111%,94.7%,114%
CC1(C)N=C(N)N=C(N)N1c1ccc(CCCCc2ccc(Cl)c(S(=O)(=O)F)c2)c(Cl)c1,37.3%,16.3%,35.1%,31.6%,28.8%,15.1%,10.6%,16.2%,13.6%,58.2%
CC1=C(CNO)C2=C(C)C3(CC3)[C@@](C)(O)C(=O)C2=C1,12.1%,41.4%,-58.8% (active),4.3% (active),-13.6% (active),5.59% (active),-67.4% (active),28.7%,52.8%,50.2%
O=[N+]([O-])c1cc([N+](=O)[O-])c(Cl)cc1Cl,-58.4% (active),-53.3% (active),-97.7% (active),7.75% (active),-71.3% (active),-14.7% (active),30.1%,-79% (active),-91.1% (active),-41.2% (active)
COC(=O)[C@@]1(O)C[C@H]2O[C@]1(C)n1c3ccccc3c3c4c(c5c6ccccc6n2c5c31)C(=O)NC4,-29.3% (active),-24.6% (active),-97.1% (active),-27.9% (active),-67.1% (active),-50.3% (active),-89.4% (active),-47.4% (active),-69.2% (active),-58.9% (active)
Cc1c(O)c(CN(CCCl)CCCl)cc(CN(CCCl)CCCl)c1O,82.7%,70.8%,78.9%,99.7%,81.6%,65.8%,91.7%,89.1%,77.4%,102%
O=C(CCCCCCC(=O)Nc1ccc(N(CCCl)CCCl)cc1)NO,72%,30.5%,6.28% (active),45%,17.9%,54.6%,-56.6% (active),14.5%,-19.9% (active),35.3%
C[C@]12CC[C@H]3[C@@H](CC4SC(N)=NC45C/C(=N/NC(N)=O)CC[C@]35C)[C@@H]1CCC2=O (stereo not given in full),-47.8% (active),13.2%,99%,-9.98% (active),-69.9% (active),57.3%,20.6%,38.9%,-67.6% (active),13%
COc1cc(/C=N/C2=C(C#N)C(c3ccco3)c3c(c4cc(C)ccc4oc3=O)O2)cc(OC)c1OC (stereo not given),91.8%,109%,82.7%,98.2%,96.6%,89.9%,93.5%,55.6%,88.5%,81.7%
CC(=O)OC[C@]1(C)C=C2C(=O)[C@](C)(O)C3(CC3)C(C)=C2[C@H]1OC(=O)N(C)CCN(C)C(=O)OC(C)(C)C,3.65% (active),0.176% (active),-15.1% (active),8.79% (active),4.09% (active),-21.4% (active),-74.4% (active),-52% (active),-6.97% (active),-4.04% (active)
CC[C@H](C)[C@H](NC(=O)c1ccccn1)C(=O)N(C)[C@H](C[C@@H](OC(C)=O)c1nc(C(=O)N[C@@H](Cc2ccccc2)C[C@H](C)C(=O)OC)cs1)C(C)C,13.5%,2.48% (active),5.57% (active),52.4%,16.1%,24.5%,-22.6% (active),13.1%,29.1%,53.2%
ClCCN(CCCl)c1ccc(OCc2ccccc2)cc1,73.1%,76.7%,53.8%,57.1%,40.5%,63.1%,82.7%,44.2%,38.9%,84.1%
O=[N+]([O-])c1cnc[nH]1,112%,95.1%,93.1%,104%,99.6%,96.5%,106%,96.3%,97.8%,114%
C/C(=C\c1ccn(-c2ccccc2N)n1)[C@@H]1C[C@@H]2O[C@]2(C)CCC[C@H](C)[C@H](O)[C@@H](C)C(=O)C(C)(C)[C@@H](O)CC(=O)O1,16.6%,15.1%,-4.54% (active),29.1%,27.2%,14.3%,12.2%,19.9%,28.5%,58.8%
C=CC12CCN(CC1)C(C(O)c1ccnc3ccc(OC)cc13)C2 (stereo not given),66.1%,11.9%,52.7%,98.5%,80.6%,66%,53.1%,92.8%,89%,85.1%
O=[N+]([O-])c1ccc([Se]C2CCCCC2Cl)c([N+](=O)[O-])c1 (stereo not given),88.3%,60.7%,-39.9% (active),56.2%,20.4%,58.9%,68.6%,72.2%,-55.2% (active),72.6%
CCCC(C)C1(CC)C(=O)NC(=O)N(C)C1=O (stereo not given),107%,94.6%,98.8%,104%,92.1%,85.8%,89.1%,90.8%,98.6%,116%
CN(C)C(=O)Oc1ccccc1,98.1%,118%,89.1%,115%,103%,94.8%,113%,109%,92.4%,111%
